TRHR PAM – TRH receptor (human) allosteric enhancement. 0.66% of 360,000 active. enhancement, % at 2 µM. P34981. TRHR cells, fluo-8 calcium fluorescence, EC20 TRH enhancement; in the data active = enhancement above about 30%
Target sequence (P34981 whole entry, looked up): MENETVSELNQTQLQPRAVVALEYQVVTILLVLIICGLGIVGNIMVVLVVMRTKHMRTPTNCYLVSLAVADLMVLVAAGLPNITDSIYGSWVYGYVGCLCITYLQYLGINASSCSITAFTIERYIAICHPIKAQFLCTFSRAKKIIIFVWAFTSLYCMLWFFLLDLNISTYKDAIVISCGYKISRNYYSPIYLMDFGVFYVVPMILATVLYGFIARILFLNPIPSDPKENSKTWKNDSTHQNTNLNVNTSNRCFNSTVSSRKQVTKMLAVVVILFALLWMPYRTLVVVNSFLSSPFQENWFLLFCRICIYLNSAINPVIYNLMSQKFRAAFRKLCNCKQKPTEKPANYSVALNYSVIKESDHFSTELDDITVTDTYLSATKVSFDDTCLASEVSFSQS
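TRHR-expressing cells loaded with fluo-8 calcium dye were read kinetically (ex 480/em 530) during compound addition, then stimulated with an EC20 of TRH (10 nM final). Enhancement of the Gq-mediated intracellular calcium response was scored.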
TRHR agonist – agonists of human TRH receptor; P34981; TRHR cells, calcium flux fluo-8, FDSS agonist mode; activation, % at 2 µM; 0.18% of 360,000 active; AID 493084
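Fluo-8-loaded TRHR cells; 10 s baseline, compound added, kinetic Ca2+ fluorescence read 1/s, agonist mode.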
D1 ag – agonists of human D1 dopamine receptor. P21728. AID 504660. 1% of 360,000 active. HEK293 T-REx D1 cells, calcium flux, agonist mode. activation, % at 2 µM
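Tetracycline-induced HEK293 TREx D1 cells, force-coupled to calcium signalling, were dye-loaded with a no-wash calcium kit. Compound was pin-added after a 10 s baseline. Fluorescence was read kinetically at 1 cycle/s for 180 s, with calcium rises flagged as agonism.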
D1 antag – human D1 dopamine receptor antagonism. activity change, negative = inhibition, % at 10 µM. HEK293 TREx D1 cells, calcium flux, dopamine EC80; active compounds read low. 3.2% of 360,000 active; in the data active = activity change below about -30%
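Cells carrying a force-coupled, tetracycline-inducible human D1 receptor report calcium flux. Each well gets a 10 s baseline, compound with 180 s monitoring, then an EC80 dopamine stimulus with a second 180 s kinetic read.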
D1 potentiator – potentiators of human D1 dopamine receptor; P21728; HEK293 TREx D1 cells, calcium flux, dopamine EC20 potentiation; potentiation, % at 10 µM; 0.036% of 360,000 active; AID 504651; in the data active = potentiation above about 30%
Of the large screens only hits and unclear results are named; the others gave an inactive call. Shown are actives, neighbours in structure and some others; about 4.6% of the full set was active somewhere. Rule as the data show it, unless noted: active = activation above about 30%; inactive = the rest.

COc1cccc(Nc2nc3ccccc3nc2NS(=O)(=O)c2cccs2)c1	D1 antag -32.4
CCS(=O)(=O)N1CCN(c2ccccc2)CC1	TRHR PAM 32
Cc1ccc(S(=O)(=O)N2CCCc3cc(NS(=O)(=O)c4ccc(F)cc4)ccc32)cc1	none
N#Cc1ccc(Sc2ccccn2)c([N+](=O)[O-])c1	D1 antag -59.9
CCC(=O)N1c2ccccc2CC1C(=O)NCCc1cc(OC)c(OC)c(OC)c1 (stereo not given)	none
CC1CCN(c2ccc3c(c2)S(=O)(=O)c2cccc(C(=O)NC4CCCCC4)c2C3=O)CC1	TRHR agonist 39, D1 ag 35, D1 antag -31
c1ccc(-n2cnc3cc(NCc4ccccn4)ccc32)cc1	none
COc1ccc(CCNC(=O)c2ccc3c(c2)sc2nc(-c4ccccc4)cn23)cc1OC	none
CCOc1cc2c(cc1C(C)(C)C)NC(=O)CS2	D1 antag -85
Cc1ccccc1C(=O)n1nc(-c2ccco2)nc1NCc1ccc(Cl)cc1	none
CCCCn1c(N)c(N(CCOC)C(=O)c2ccc(Cl)c(S(=O)(=O)N3CCCC3)c2)c(=O)[nH]c1=O	none
CCCCOc1ccc(C(=O)Nc2ccc(CN3CCOCC3)cc2)cc1	D1 antag -35.5
CCC1CCCCN1C(=O)CSc1nc(-c2ccc(OC)cc2)cc(C(F)(F)F)n1 (stereo not given)	D1 antag -31
Cc1cccc(OCc2nnc(SCC(=O)NCC3CCCO3)n2C)c1 (stereo not given)	TRHR PAM 37
CCN1CCN(Cc2ccc(OCc3ccccc3)cc2)CC1	D1 ag 38
CCOc1cc(CNC(=O)c2ccc(Cn3c(=O)c4cccn4c4cccnc43)cc2)ccc1OC	none
Cc1ccc(NC(=O)C(C)N2C(=O)c3ccccc3C2=O)cc1S(=O)(=O)N1CCOCC1 (stereo not given)	D1 antag -42
CC(C)(C)CC(=O)NC1CC(=O)N(c2ccc3c(c2)OCCO3)C1 (stereo not given)	none (no result: D1 antag)
COc1ccc(C2C=C(c3cccs3)Nc3nc(CCCO)nn32)cc1 (stereo not given)	TRHR agonist 99, D1 ag 64
COc1ccc(N(C(=O)c2ccccc2)S(=O)(=O)c2ccc3c(c2)n(C)c(=O)n3C)cc1	none
COc1ccc(C(=O)Oc2ccc(C3NC(=O)c4c(sc5c4CCN(C)C5)N3)cc2OC)cc1 (stereo not given)	TRHR agonist 50
CCC1S/C(=N/N=C/c2ccco2)N(Cc2ccc(F)cc2)C1=O (stereo not given)	none
Cc1ccc(C2NC(=O)NC3=C2CCc2ccccc23)cc1 (stereo not given)	D1 antag -60
CC(=O)N1c2ccc(S(=O)(=O)N3CCC(C(=O)Nc4cccc(C(F)(F)F)c4)CC3)cc2CC1C (stereo not given)	D1 antag -34
COc1ccc(Cc2nc3c4cnn(-c5cccc(F)c5)c4ncn3n2)cc1	none
CCCCN(CC)CCNC(=O)CCn1cnc2onc(-c3ccc(F)cc3)c2c1=O	D1 ag 32
N#CC1(NC(=O)COC(=O)c2cc(O)c3ccccc3c2O)CCCCC1	D1 antag -40
Cc1ccc(-c2cc(C(=O)Nc3cc(C)ccc3C)[nH]n2)c(O)c1	D1 antag -37
COc1ccc(NC(=O)c2ccc(COc3ccccc3OC)o2)cc1OC	none
CN1N=C2c3ccccc3CCC2C1c1ccc(C(F)(F)F)cc1 (stereo not given)	D1 antag -82
NS(=O)(=O)c1ccc(NC(=O)CSc2nc3ccccc3[nH]2)cc1	D1 antag -84
O=C(c1ccccc1)c1c2c(cc3sc4ccccc4[n+]13)-c1cccc3cccc-2c13	TRHR agonist 79, D1 ag 242
CSCCC(NC(=O)c1ccc(Cl)cc1)C(=O)OCC(C)=O (stereo not given)	none
COc1ccccc1Cn1c(/C=C/c2ccccc2)nc2ccccc21	D1 antag -31
COc1ccc(N2C(=O)CC(Nc3cccc([N+](=O)[O-])c3)C2=O)cc1 (stereo not given)	D1 antag -33
COc1cccc2[nH]c3ccccc3c(=O)c12	none
O=C(O)c1ccccc1N/N=C/C1=C(N2CCOCC2)C(=C\c2ccccc2)/CC1	D1 antag -30
COc1ccc(CCN(C)C(=O)CSc2nccn2C)cc1OC	none
COc1ccc(OC)c(C2c3c(oc4ccc(C)cc4c3=O)C(=O)N2CCCN(C)C)c1 (stereo not given)	none (no result: D1 antag)
CCCCn1c(-c2nonc2N)nc2ccccc21	none
Cc1ccc(S(=O)(=O)NNC(=O)Nc2ccc(Cl)cc2)cc1	none
O=C(O)c1cccc(NC(=O)c2ccccc2NC(=O)c2ccccc2F)c1	none
CN1CCN(c2ccc(NC(=O)COc3ccccc3Cl)cc2)CC1	D1 antag -70.4
COc1ccc(C2=CC(=O)N(Nc3ccccc3)C2=O)cc1	none
COc1ccccc1CNC(=O)c1ccc(C)c(-n2cnc3cccnc32)c1	none
CCCCN(CC)S(=O)(=O)c1ccc(C(=O)Nc2nnc(-c3cccs3)o2)cc1	D1 ag 40
Cn1c2ccccc2c(=O)c2ccc(-c3ccc4c(c3)OCO4)cc21	D1 antag -48.2
Cc1ccccc1C(=O)NNc1ncnc2c1cnn2-c1cccc(Cl)c1	none
Cc1nc(-c2cccc(NC(=O)c3cccc(S(=O)(=O)N4CCCC4)c3)c2)cs1	D1 antag -32
Cc1nn(C)cc1CNC(=O)COc1ccc(Cl)cc1Cl	D1 antag -32.8
CC(=O)Nc1ccc2nc(CN3CCN(Cc4ccc(F)cc4)C(CCO)C3)ccc2c1 (stereo not given)	TRHR PAM 35.6
COc1ccc(CNCCNC(=O)c2nonc2N)cc1OC	none
CNCc1ccccc1Sc1cccc2ccccc12	D1 ag 59.5
O=C(c1nnsc1S(=O)c1ccc(Cl)cc1)N1CCOCC1 (stereo not given)	none
COc1ccc(OC)c(S(=O)(=O)N2CCN(Cc3ccccc3)CC2)c1	TRHR PAM 31
CC(C)N=C(NC#N)SCC(=O)NC(C)(C)C	none
CN1CCN(C(c2ccc(Cl)cc2Cl)c2sc3nc(-c4ccco4)nn3c2O)CC1 (stereo not given)	none (no result: D1 antag)
CC(C)(CC(=O)NCc1ccc(Cl)cc1Cl)CC1=NS(=O)(=O)c2ccccc2N1	D1 antag -51
CN(CCCNC(=O)C1CCC(=O)N1Cc1ccccc1Cl)c1ccccc1 (stereo not given)	none
CCOC(=O)c1sc(N2C(=O)c3oc4cc(C)c(C)cc4c(=O)c3C2c2ccc(C)cc2)nc1C (stereo not given)	none
CSc1ccc(CN2CCN(C(C)C)C(CCO)C2)cc1 (stereo not given)	D1 antag -35.3
CN(CC(=O)Nc1ccc(OC(F)(F)F)cc1)C1CCCCC1	none
Nc1ccccc1C(=O)/C=C/c1ccc2c(c1)OCO2	D1 antag -35
CSc1nsc(NC(=O)OCc2ccc(Cl)cc2)n1	D1 antag -36.4
COc1ccc(S(=O)(=O)N(C)CC(=O)NCCC2=CCCCC2)cc1	TRHR PAM 34.8
CCCn1c2ccccc2c2cnn(CC(=O)N3CCCC(C)C3)c(=O)c21 (stereo not given)	none
